TDP1 cell CPT = DT40-hTDP1 cell growth loss with CPT. Potency, µM (series often up to 46.2 µM), for inactives: top-dose activity change, negative = growth inhibition, hits mostly inhibitors. actives 12% (n = 420,000). AID 686979. chicken DT40 Tdp1-/-;hTDP1 cells + 20 nM CPT, ATP luminescence, 48 h; further: potency means the concentration at half of the fitted maximal effect; nearly all actives have a fitted effect of over 55% in size
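Cell growth measured by CellTiter-Glo luminescence after a minimum 48 h, 37 C compound exposure with 20 nM CPT in Tdp1-knockout DT40 cells stably expressing hTDP1, seeded 400/well; qHTS titration format.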
DT40 TDP1 no CPT = qHTS for Inhibitors of human tyrosyl-DNA phosphodiesterase 1 (TDP1): qHTS in cells in absence of CPT; DT40 Tdp1-/- hTDP1 cells, no CPT, ATP luminescence, 48 h; Potency, µM (highest dose often 46.2 µM), for the others: at the top dose activity change, negative = growth inhibition, actives largely listed as inhibitors; actives 15% (n = 420,000); AID 686978, 2013; further: potency means the concentration at half of the fitted maximal effect; nearly all actives have a fitted effect of over 55% in size
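Compound effects on proliferation are scored in DT40 Tdp1-/-;hTDP1 cells in the absence of CPT. ATP levels (CellTiter-Glo luminescence) are recorded after a ≥48 hr, 37 °C incubation.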
IL-1B inflam inh = blocks inflammasome-driven IL-1 beta release | THP-1 LPS/ATP IL-1B secretion, AlphaLISA, 16 h; active compounds read low | activity change, % at 57.5 µM | actives 4.7% (n = 360,000); in the data active means activity change below about -50%; inconclusive means mostly about -30% to -49%
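Secreted IL-1B measured by AlphaLISA bead assay after 16 h compound exposure of THP-1 cells; compounds (final up to 57.5 uM) added 1 h before LPS (250 ng/mL) and ATP (1.25 mM) stimulation; lower signal means less secretion.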
HT1080 IDH1KD tx = HT-1080 IDH1 knockdown cell toxicity (counter line); HT-1080 IDH1 knockdown viability, ATP luminescence, 48 h; actives 2% (n = 360,000); AID 686971; Potency, µM (titrated, usually from 46.1 µM), inactives show at the highest dose activity, negative = toxicity, most hits filed as cytotoxic;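 further: potency means the concentration at half of the fitted maximal effect; 0% = DMSO wells and -100% = cell-free medium wells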
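HT-1080-IDH1KD cells (IDH1 knocked down), 750/well in RPMI with 5% FBS, treated with compound 48 h at 37 degrees C. Viability by CellTiter-Glo luminescence, normalised to DMSO and no-cell wells; concentration-response curves classed.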
HT1080-NT tox = kills 2HG-producing HT-1080-NT fibrosarcoma cells. HT-1080-NT fibrosarcoma viability, CellTiter-Glo ATP luminescence, 48 h. Potency, µM (top dose mostly 46.1 µM), for inactives: top-dose activity, negative = less viability, hits mostly cytotoxic. actives 1.6% (n = 360,000). AID 686970;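 further: NT is the 2HG producing partner of a matched IDH1 knockdown line; potency means the concentration at half of the fitted maximal effect; 0% = DMSO-treated cells and -100% = media-only wells without cells; nearly all actives have a fitted effect of over 55% in size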
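Toxicity toward the 2HG-producing NT line was scored as %Activity, normalised to DMSO and no-cell wells, from CellTiter-Glo luminescence after 48 hours' treatment.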
Starred values were filed as active, the others as inactive; u = inconclusive; x = no result shown; [ ] = another dose, or the depositor's remark. In the library only some 19% were active in any assay of this set; here they are far more common. Unless noted, the call rests on the fitted dose curve; in most records, active means well fitted curve in the direction sought with a large enough effect; inconclusive means small, poorly fitted or top-dose-only effect, or another doubt; inactive means no such curve, though single readings can be large; an effect the other way counts as inactive or inconclusive. Unless noted, on the % scale 0 is the no-effect control and ±100 the full control effect.

SMILES	TDP1 cell CPT	DT40 TDP1 no CPT	IL-1B inflam inh	HT1080 IDH1KD tx	HT1080-NT tox
COc1ccc(C(=O)NCCNC(=O)c2cnccn2)cc1	9%	-15%	21	20%	8%
Cc1cccc(C(=O)NC2CC3CCCC(C2)N3S(=O)(=O)c2ccccc2)c1 (configuration not stated)	13µM*	18µM*	-56*	-6%	-6%
CCOC(=O)C1(C)CCN1C(=O)c1ccc(C#N)cc1 (configuration not stated)	-28%	-5%	9	9%	u
O=C(Nc1nnc(C2CC2)s1)c1cccc(S(=O)(=O)N2CC(c3ccccc3)CC2=O)c1 (configuration not stated)	0%	-27%	13	8%	10%
COc1ccc(Nc2ccnc(Nc3ccc(OC)cc3)n2)cc1	2.6µM*	2.6µM*	-99*	21µM*	23µM*
COc1cc(C(=O)NC(=S)Nc2ccc3ccccc3c2)cc(OC)c1OC	23µM*	23µM*	52	u	u
Cc1cc(C(=O)CSc2nc3ccc(Cl)cc3[nH]2)c(C)n1CC1CCCO1 (configuration not stated)	9.2µM*	5.8µM*	-12	u	-18%
COc1cccc(NC(=O)N2CCCC(C(=O)NC3CCCCC3C)C2)c1 (configuration not stated)	-8%	-24%	-3	-14%	-2%
CSc1ccccc1NC(=O)CN(C)CC(=O)Nc1ccc(Cl)cc1F	23µM*	u	-8	-5%	-2%
Cc1ccc(-c2cc(C(=O)Nc3ccccn3)c3ccccc3n2)o1	u	23µM*	-24	-4%	3%
Cc1cc(C)n2nc3nc(N4CCCCC4)nc(-c4ccco4)c3c2n1	15µM*	21µM*	7	9%	9%
CCCCNC(=O)CN1CCN(Cc2ccc3cc(OC)ccc3c2)CC1	u	18µM*	0	-13%	-5%
COc1ccc([C@H]2CC(=O)C=C(c3cccc(CO)c3)C2)cc1	u	u	-8	3%	0%
CC(C)(C)[C@@H]1COC(=O)[C@@H](Cc2ccc(F)cc2)CC/C=C\C[C@@H](CC(=O)N(CCO)Cc2ccccc2)C(=O)N1	23µM*	u	-18	0%	0%
CCC(C)(C)NC(=O)CCn1c(-c2ccccc2)cc(C(C)=O)c1C	-1%	u	50	8%	13%
O=C(C[C@H]1C/C=C\CC[C@H](Cc2ccc(F)cc2)C(=O)O[C@H](c2ccccc2)CNC1=O)N[C@H](CO)Cc1ccccc1	13µM*	13µM*	0	u	u
CCc1ccc(CNC(=O)CCn2ccc3cc(S(=O)(=O)N4CCCC4)ccc32)cc1	21µM*	u	-10	-27%	-28%
O=C1COc2ccccc2N1Cc1c(F)cccc1Cl	-6%	u	65	8%	-2%
Cc1[nH]c2ccc(C(=O)N3CCN(c4cccc(Cl)c4)CC3)cc2c1C	6.5µM*	6.5µM*	0	7.3µM*	u
Cc1ccccc1NC(=O)CNC(=O)c1ccc(C(F)(F)F)cc1	0%	-3%	23	11%	1%
COc1ccc(NC(=O)c2cc(-c3ccc(F)cc3OC(C)C)n[nH]2)cn1	u	23µM*	39	26%	u
COCCOC(=O)c1c(C)oc2ccc(NS(=O)(=O)c3ccc(C(=O)O)cc3)cc12	-2%	-27%	0	1%	3%
COc1cc(OC)c2c(=O)cc(-c3ccccc3)oc2c1	21µM*	u	-23	0%	-4%
O=C(NCc1ccccc1Cl)C1CCN(S(=O)(=O)c2ccc(N3CCCC3=O)cc2)CC1	16µM*	u	-16	17%	11%
Cc1cccc(OCC(=O)N(Cc2ccccc2)c2c(N)n(Cc3ccccc3)c(=O)[nH]c2=O)c1	18µM*	u	u	-13%	-3%
SMILES	TDP1 cell CPT	DT40 TDP1 no CPT	IL-1B inflam inh	HT1080 IDH1KD tx	HT1080-NT tox
COc1ccc(OC)c(NS(=O)(=O)c2ccc(-n3cccn3)cc2)c1	u	10µM*	13	-24%	-29%
O=C(CSc1ccc(Br)cc1)N1CCN(S(=O)(=O)c2ccccc2)CC1	2%	-27%	-9	-7%	-1%
CCOc1ccc(CCN2C(=O)C(=O)N([C@@H](CC(C)C)CN3CCC[C@H]3CN3C(=O)C(=O)NC[C@@H]3Cc3ccc(O)cc3)C[C@@H]2Cc2ccccc2)cc1	u	16µM*	-3	u	-29%
O=S1(=O)CCOC[C@H](Cc2ccccc2)N1Cc1cccc(Cl)c1	u	-25%	-4	-5%	0%
COc1ccc2c(c1)OC[C@H]1[C@H]2N2C(=O)c3cc(OC)c(OC)cc3NC(=O)[C@@]2(C)[C@H]1c1ccccc1	29µM*	16µM*	0	u	u
Cc1ccc(NC(=O)CN(C)C(=O)Cc2c(Cl)cccc2Cl)cc1	u	16µM*	1	1%	-14%
O=C(Nc1cccc(C(=O)OCc2cc(=O)n3c4c(sc3n2)CCCC4)c1)c1ccc(Cl)cc1	u	-20%	x	x	x
COc1cccc(NC(=O)C2(S(=O)(=O)c3ccc(Cl)cc3)CC2)c1	8%	3%	16	-1%	7%
Cc1ccc(C(C)C)c(OCC(=O)N/N=C2\CC(=O)CC(C)(C)C2)c1	-39%	-26%	4	0%	-1%
CCOC(=O)c1[nH]c2ccc(F)cc2c1NC(=O)c1cc(OC)c(OC)c(OC)c1	u	23µM*	-4	-4%	-5%
CCOC(=O)C1=C(CSc2nc(CC)c(C)cc2C#N)OC(N)=C(C#N)C1c1ccc(OC)cc1 (configuration not stated)	u	16µM*	5	7%	-1%
CC1CCCC(NC(=O)COC(=O)COc2cccc(F)c2)C1C (configuration not stated)	2%	-20%	5	17%	29%
CCC(C)c1ccc(NC(=S)NCc2ccccc2OC)cc1 (configuration not stated)	u	23µM*	22	-20%	-27%
CC(C)Cn1c(N)c(C(=O)NCCN2CCOCC2)c2nc3ccccc3nc21	u	18µM*	-61*	3%	4%
O=C(c1ccco1)N1CCN(Cc2csc(-c3ccccc3Cl)n2)CC1	u	21µM*	-1	-21%	-10%
COc1ccc(S(=O)(=O)N2CCCCCC2)cc1C(=O)N(C)CC(=O)Nc1ccc(Cl)c(Cl)c1	u	u	-59*	-21%	-29%
CCOC(=S)SCc1cn2ccccc2n1	0%	-14%	u	-20%	-2%

Screens (PubChem)
